TRHR enhancer – TRH receptor (human) allosteric enhancement; 360,000 tested, 0.66% active; enhancement, % at 2 µM; AID 493056; TRHR cells, fluo-8 calcium fluorescence, EC20 TRH enhancement; P34981; in the data active = enhancement above about 30%; also: 0% is about no effect
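TRHR-expressing cells loaded with fluo-8 calcium dye were read kinetically (ex 480/em 530) during compound addition, then stimulated with an EC20 of TRH (10 nM final). Enhancement of the Gq-mediated intracellular calcium response was scored.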
D1 potentiator – potentiators of human D1 dopamine receptor; potentiation, % at 10 µM; HEK293 TREx D1 cells, calcium flux, dopamine EC20 potentiation; AID 504651; 360,000 tested, 0.036% active; in the data active = potentiation above about 30%; also: 0% is about no effect
Target sequence (P21728 whole entry, looked up): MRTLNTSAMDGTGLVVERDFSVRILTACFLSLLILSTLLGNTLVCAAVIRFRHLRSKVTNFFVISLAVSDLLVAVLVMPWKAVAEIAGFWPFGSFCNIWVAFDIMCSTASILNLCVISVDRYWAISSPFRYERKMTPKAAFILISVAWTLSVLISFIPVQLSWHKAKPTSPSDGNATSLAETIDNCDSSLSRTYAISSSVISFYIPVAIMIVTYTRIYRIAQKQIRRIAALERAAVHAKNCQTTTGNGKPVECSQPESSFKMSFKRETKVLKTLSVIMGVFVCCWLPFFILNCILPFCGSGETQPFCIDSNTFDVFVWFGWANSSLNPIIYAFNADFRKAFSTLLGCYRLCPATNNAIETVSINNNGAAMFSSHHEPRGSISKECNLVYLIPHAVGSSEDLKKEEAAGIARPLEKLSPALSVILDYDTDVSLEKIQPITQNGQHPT
TRHR agonist – TRH receptor (human) agonism. TRHR cells, calcium flux fluo-8, FDSS agonist mode. activation, % at 2 µM. 360,000 tested, 0.18% active. AID 493084; also: 0% is about no effect
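In this calcium-flux screen, cells bearing human TRHR are dye-loaded with fluo-8, baselined for 10 cycles, then exposed to library compounds; positive kinetic calcium responses during the agonist phase mark hits, with TRH as control.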
D1 ag – human D1 receptor agonism; P21728; HEK293 T-REx D1 cells, calcium flux, agonist mode; activation, % at 2 µM; 360,000 tested, 1% active; AID 504660; also: 0% is about no effect
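Tetracycline-induced HEK293 TREx D1 cells, force-coupled to calcium signalling, were dye-loaded with a no-wash calcium kit. Compound was pin-added after a 10 s baseline. Fluorescence was read kinetically at 1 cycle/s for 180 s, with calcium rises flagged as agonism.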
D1 antag – blocks dopamine activation of the human D1 receptor. P21728. HEK293 TREx D1 cells, calcium flux, dopamine EC80; stronger effect = lower value. activity change, negative = inhibition, % at 10 µM. 360,000 tested, 3.2% active. AID 504652; in the data active = activity change below about -30%; also: % is scaled to controls: 0 for no effect and ±100 for the full control effect
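Tetracycline-induced HEK293 Trex D1 cells, force-coupled to calcium, dye-loaded; compounds added and read 180 s, then EC80 dopamine added and calcium flux tracked kinetically another 180 s.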
The depositor's hits bear a star; . = not tested or not shown. Only some compounds are listed: those with a hit (about 4.6% of all), similar ones and a draw of the others. Rule as the data show it, unless noted: active = activation above about 30%; inactive = the rest.

SMILES	TRHR enhancer	D1 potentiator	TRHR agonist	D1 ag	D1 antag
COc1cc(Cl)c(C)cc1Nc1nc2ccccc2c2nnc(C)n12	33.0*	-2.9	-0.5	2.7	-4.4
CN1CCc2c(sc3nc(SCC(=O)NCc4ccco4)n(-c4ccccc4)c(=O)c23)C1	-5.5	-8.0	0.5	2.6	-32.9*
Cc1nnc(SCC2=C(C(=O)O)N3C(=O)C(NC(=O)c4cccc(F)c4F)C3SC2)s1 (stereo unspecified)	8.1	-9.3	1.6	1.6	-73.3*
CC(C)c1ccccc1NC(=O)CSc1nnc(COc2ccccc2)o1	3.3	-3.2	-0.5	2.0	-24.2
CCOC(=O)C(=O)Nc1nccs1	1.9	-3.2	0.4	0.3	-33.7*
CN(C)CCCN(C(=O)c1ccc2c(c1)CCCC2)c1nc2ccc(F)cc2s1	-4.3	-4.2	0.5	9.6	6.4
Cc1cc(C)c2c(CC(=O)N(Cc3ccc(N(C)C)cc3)Cc3ccco3)coc2c1	-2.3	3.1	0.2	2.3	4.8
CCOc1cc(CNCCc2ccc(S(N)(=O)=O)cc2)ccc1OCc1ccccc1	10.8	-8.1	3.9	34.8*	-45.2*
COc1ccc(NC(=O)CSc2nnnn2-c2ccc(OC)cc2)cc1	6.5	4.0	-0.2	-2.5	-79.8*
CC(=O)Nc1cc[n+](C(C)C(=O)c2ccc(Cl)cc2)cc1 (stereo unspecified)	-0.7	-8.9	0.0	4.0	-3.3
COC(=O)c1ccccc1NC(=O)CSc1c2c(nc3ccc(Cl)cc13)CCCC2	-3.1	1.6	-0.2	0.6	-12.7
Cn1cc(CN2CCC(C(=O)Nc3cccc(-c4cscn4)c3)CC2)cn1	-1.6	-8.2	0.1	0.1	-48.9*
CCOC(=O)c1cccc(NC(=O)c2cc3ccccc3o2)c1	-6.6	3.6	0.0	6.1	-41.8*
Cc1ccc(CCNC(=O)c2ccc3c(c2)N(Cc2ccccc2F)C(=O)c2ccccc2S3=O)cc1 (stereo unspecified)	2.2	-2.8	0.0	6.7	-7.0
Cc1ccc(S(=O)(=O)Nc2cc3c(cc2C)n(C)c(=O)c(=O)n3C)c(C)c1	-6.9	-6.7	-0.3	1.5	-94.6*
Cn1ccc2c(OCC(=O)Nc3ccc([N+](=O)[O-])cc3)cccc2c1=O	10.6	-0.4	0.4	2.6	-37.0*
CCOc1cc(CNCCO)cc(Br)c1OCc1ccccc1	-2.7	-6.9	-0.1	8.2	.
Cc1ccc(NC(=O)c2ccc3c(c2)C(=O)N(c2ccccc2C)C3=O)nc1	-0.3	.	0.0	16.4	-36.0*
CCc1ccc(OCC(=O)NNC(=O)CNC(=O)c2ccc(Br)o2)cc1	0.0	-1.9	0.1	2.0	-2.0
CC(=O)N1N=C(c2ccc(Cl)cc2)OC1(C)C	33.9*	3.9	-0.4	0.1	15.8
CC(OC(=O)c1ccc(NC(=O)CC#N)cc1)C(=O)NCCC1=CCCCC1 (stereo unspecified)	-5.2	-1.6	0.9	2.3	-0.5
Cc1c(NC(=O)Nc2cccs2)cccc1[N+](=O)[O-]	2.9	-12.2	0.8	18.1	-36.0*
Cc1nnc(SCC(=O)NCC2COc3ccccc3O2)s1 (stereo unspecified)	2.9	-3.6	-0.2	-0.3	-30.9*
COc1cc(NC(=O)COc2ccc(Cl)cc2)ccc1NC(=O)C(C)C	0.1	-4.7	-0.5	4.8	0.2
CCCNC(=O)c1ccc2c(=O)c(O)c(-c3ccc(OC)cc3)[nH]c2c1	-5.2	-7.8	2.2	0.9	-35.2*
SMILES	TRHR enhancer	D1 potentiator	TRHR agonist	D1 ag	D1 antag
Cc1ccc(C2NC(=O)NC3=C2CCc2ccccc23)cc1 (stereo unspecified)	0.3	-2.2	-0.1	-0.1	-60.2*
O=C(Nc1sc2c(c1C(=O)NCc1ccco1)CCCC2)c1cc(=O)c2ccccc2o1	4.5	0.6	0.0	1.3	2.7
Cc1ccc(NN2C(=O)C=C(c3ccc(Cl)cc3)C2=O)cc1	-1.9	-8.4	1.3	3.3	-39.0*
CS(=O)(=O)/C=C/c1nc(Nc2cc(F)cc(F)c2)c2ncn(CC(F)F)c2n1	1.2	-1.5	-0.8	1.8	25.8
O=C(NCCS(=O)(=O)N1CCN(c2cccc(Cl)c2)CC1)C(c1ccccc1)c1ccccc1	-4.1	-1.7	0.7	6.8	8.7
COc1cc(OC)c(C2CC(=O)N3CN(C)CSC3=C2C#N)cc1OC (stereo unspecified)	1.3	-7.2	0.4	2.1	-38.3*
CC(CC(=O)N1CCN(c2ccccc2F)CC1)c1ccccc1 (stereo unspecified)	-2.6	2.1	-0.1	4.1	-32.1*
COc1ccccc1N1CC(C(=O)Nc2ccc(N3CCOCC3)cc2)CC1=O (stereo unspecified)	0.6	-3.6	1.2	0.9	13.5
CCOC(=O)c1c(C)[nH]c(C)c1S(=O)(=O)N(C)CC(=O)N1CCN(c2cccc(Cl)c2)CC1	24.8	-4.3	-0.3	2.3	2.6
Cc1ccn2cc(-c3ccc(NC(=O)c4ccco4)cc3)nc2c1	-8.4	-3.5	-1.8	0.3	-33.4*
Cc1ccc(CNC(=O)c2ccc3c(=O)c(O)c(-c4ccc(C)cc4)[nH]c3c2)cc1	-1.1	-7.8	4.7	8.1	-40.6*
COc1ccccc1CCNC(=O)C(=O)NCC1OCCN1S(=O)(=O)c1ccc2c(c1)OCCO2 (stereo unspecified)	0.8	-15.6	-0.8	10.3	-20.1
O=c1[nH]c(=O)n(Cc2ccco2)c2c1C(C(F)(F)F)(C(F)(F)F)N=C(c1ccc(F)cc1)N2	3.0	-2.5	-0.6	37.0*	.
CCC(C)c1ccccc1OCCOCCN1CCCC1 (stereo unspecified)	-4.0	-17.9	-0.3	10.1	-30.0*
O=C(c1ccc(-c2ccccc2)cc1)C1CCCN(C(=O)Cn2cncn2)C1 (stereo unspecified)	-4.5	-0.2	-0.1	3.9	7.7
O=c1c2cc(NC(=S)NC3CCCCC3)ccc2nc2n1CCCCC2	0.4	-5.6	-1.2	3.8	-4.5
COc1ccc(Br)cc1C1CC(=O)N2CN(Cc3ccccc3)CSC2=C1C#N (stereo unspecified)	0.4	-1.1	1.0	2.0	-31.1*
CCOc1ccc2oc(=O)cc(CN3CCN(c4ccc(Cl)cc4)CC3)c2c1	-2.2	3.8	-0.2	3.1	36.9
NC(=O)C1CCN(C(=O)c2ccc(NC(=O)c3nsc4ccccc34)cc2)CC1	-0.9	-0.7	-0.1	0.4	-7.6
O=C(COn1nnc2ccc(Cl)cc21)NCc1ccccc1	-0.3	-8.7	-0.2	0.6	-34.5*
CCCN1CCN(CCCNC(=O)c2ccc3c(c2)sc2nc(-c4ccc(C)cc4)cn23)CC1	0.9	-2.4	0.2	1.6	-30.4*
CC(C)(C)OC(=O)N1CCC(c2c(C(=O)Nc3ccc4c(c3)OCCO4)cnn2-c2ccc(F)cc2F)CC1	22.8	3.5	0.1	3.0	-35.4*
CC(=O)Nc1ccc(NC(=O)COc2ccc(Br)cc2C)cc1	2.4	5.8	0.1	5.7	-18.0
C/C(=N/Nc1ccc([N+](=O)[O-])cc1)c1ccc(C)cc1C	-4.6	1.1	1.9	5.0	-17.9
Cc1ccc(C(C)C)c(OCC(=O)NCC2(N(C)C)CCCCC2)c1	-6.0	-0.4	1.4	2.5	6.4

Bioassay records from PubChem.
